Screening data: PubChem BioAssay, National Center for Advancing Translational Sciences (NCATS)
The sample as a whole holds a higher share of hits than the screen did.
nsP2pro primary – CHIKV nsP2 protease inhibition, primary qHTS | FRET peptide cleavage, nsP2pro, fluorescence 1 h | Potency, µM (titrated, usually from 24.9 µM), most hits filed as inhibitors | hit rate 1.1% among 31,000; note: nearly all actives have a fitted effect of over 60% in size
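Enzyme 150 nM, substrate 2.5 uM (both final); Tris-HCl 10 mM pH 8.0 + 0.01% Tween 20; cpd up to 25 uM, 7 pts; 15 min preinc., 1 h RT; fluorescence ex 525/em 598.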
nsP2 cell sec – cell-based CHIKV nsP2 protease inhibition, secondary; hit rate 10% among 450; shares compounds with nsP2pro primary; cell-based CHIKV nsP2 protease reporter assay; Potency, µM (highest dose often 51.1 µM), most hits filed as inhibitors; note: nearly all actives have a fitted effect of over 70% in size
Target sequence (Q8JUX6 220-798 limits assumed): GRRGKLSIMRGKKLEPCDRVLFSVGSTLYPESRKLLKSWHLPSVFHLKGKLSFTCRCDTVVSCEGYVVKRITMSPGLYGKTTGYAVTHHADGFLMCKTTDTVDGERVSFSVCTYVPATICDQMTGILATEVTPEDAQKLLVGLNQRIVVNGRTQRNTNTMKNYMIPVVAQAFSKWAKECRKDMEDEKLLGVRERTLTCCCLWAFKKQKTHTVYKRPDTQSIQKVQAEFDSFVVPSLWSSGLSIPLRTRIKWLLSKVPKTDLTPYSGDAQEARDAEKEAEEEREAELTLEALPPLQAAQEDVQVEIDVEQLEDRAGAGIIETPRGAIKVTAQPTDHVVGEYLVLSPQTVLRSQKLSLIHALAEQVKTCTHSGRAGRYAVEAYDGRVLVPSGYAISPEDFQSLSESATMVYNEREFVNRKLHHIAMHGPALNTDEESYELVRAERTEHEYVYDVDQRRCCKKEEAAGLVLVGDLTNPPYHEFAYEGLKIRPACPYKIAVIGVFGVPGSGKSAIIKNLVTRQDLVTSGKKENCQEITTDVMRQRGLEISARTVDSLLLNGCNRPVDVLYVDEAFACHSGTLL
NSP2 full ctr – full-length CHIKV NSP2 protease inhibition, selectivity | shares compounds with nsP2pro primary | Full-length CHIKV NSP2 protease enzymatic counterscreen | Potency, µM (highest dose often 50.7 µM), usual class: inhibitors | hit rate 39% among 410; note: nearly all actives have a fitted effect of over 65% in size
Furin counter – human furin inhibition, counterscreen for nsP2pro inhibitors; shares compounds with nsP2pro primary; Recombinant human furin enzymatic counterscreen, fluorogenic substrate; Potency, µM (titrated, usually from 50.6 µM), actives largely listed as inhibitors; hit rate 6% among 410
NS23 peptide cs – blocks CHIKV nsP2 protease cleavage of endogenous NS2/3 peptide; shares compounds with nsP2pro primary; Purified CHIKV nsP2 protease, endogenous NS2/3 peptide cleavage; Potency, µM (doses to about 51 µM), most hits filed as inhibitors; hit rate 34% among 410; AID 1964103; note: nearly all actives have a fitted effect of over 55% in size
Papain cs – papain protease inhibition, counterscreen for nsP2pro inhibitors | AID 1964104 | Potency, µM (titrated, usually from 51 µM), usual class: inhibitors | purified papain protease activity, enzymatic inhibition | hit rate 5% among 410 | shares compounds with nsP2pro primary
nsP2pro conf qHTS – confirmation of CHIKV nsP2 protease inhibitors; AID 1964105; hit rate 43% among 410; CHIKV nsP2 protease enzymatic activity, qHTS; Potency, µM (highest dose often 25.5 µM), hits mostly inhibitors; shares compounds with nsP2pro primary; note: nearly all actives have a fitted effect of over 75% in size
HCV NS3 counter – inhibits HCV NS3/4A protease in an nsP2pro selectivity counterscreen; hit rate 20% among 410; HCV NS3/4A protease biochemical counterscreen; shares compounds with nsP2pro primary; AID 1964106; Potency, µM (doses to about 50.9 µM), hits mostly inhibitors; note: nearly all actives have a fitted effect of over 55% in size
A number is an active result; – = inactive; ? = inconclusive; · = no result shown; [ ] = dose if it differs, or a comment. Calls come from the whole dose curve.

SMILES | nsP2pro primary | others
Cc1ccc(S(=O)(=O)Nc2cnccc2C(=O)Nc2nc(-c3ccc4c(c3)CCCC4)cs2)cc1 | –
CCN1CCC(N(Cc2ccc3c(c2)OCO3)C(=O)Nc2ccccc2OC)CC1 | –
Cc1ccnc(NC(=S)N2CCN(c3ccccc3C(F)(F)F)CC2)c1 | –
c1ccc(C2(c3ccccc3)CCCN(Cc3cscn3)C2)cc1 | –
Cc1ccc(OCCn2c(CCNC(=O)c3cccc4[nH]ccc34)nc3ccccc32)cc1 | –
CCOc1cc(CNc2ccc(O)cc2)ccc1OCc1ccc(Cl)cc1 | 10µM | nsP2 cell sec=13µM;NSP2 full ctr=18.3µM;Furin counter=–;NS23 peptide cs=?;Papain cs=–;nsP2pro conf qHTS=–;HCV NS3 counter=?
N[C@@H](CO)C(=O)Nc1ccc(Cl)cc1C(=O)c1ccc[nH]1 | –
CCc1ccc(NS(=O)(=O)c2ccc3[nH]c4c(c3c2)CCCCCC4)cc1 | –
Cc1cccc(-n2ncc3c2CCCC3NC(=O)CN2CCNC(=O)C2)c1C (centres undefined) | –
O=C(NC1CCCCC1)O[C@@H]1CO[C@H]2[C@@H]1OC[C@@H]2NS(=O)(=O)c1ccc(Cl)cc1 | –
O=C(c1ccco1)n1nc(-c2ccccc2)nc1NCc1ccc(Cl)cc1 | –
C[C@@]1(C(=O)O)CC[C@]2(C)CC[C@]3(C)C4=CC(=O)c5cc(O)c(O)cc5[C@]4(C)CC[C@@]3(C)[C@@H]2C1 | –
COc1ccc(-c2cc([C@H]3CN4CC[C@H]3C[C@@H]4COC(=O)Nc3ccccc3)n(C)n2)cc1 | –
CS(=O)(=O)c1ccccc1N1CCN(c2nc3c(c(=O)[nH]2)CSCC3)CC1 | –
Fc1ccccc1N1CCN(c2ncc3c(n2)CCN(Cc2ccc(Br)s2)C3)CC1 | –
COc1ccc2cc(CNc3ccccc3)c(=O)n(CC(=O)Nc3ccc(C(C)=O)cc3)c2c1 | –
Cc1ccc(CNC(=O)c2nc(SCc3ccc(C)cc3)ncc2Cl)cc1 | –
Cc1ccc([N+](=O)[O-])[c]2c1[O][Hg]2 | 1.6µM | nsP2 cell sec=1.4µM;NSP2 full ctr=?;Furin counter=1.3µM;NS23 peptide cs=5.8µM;Papain cs=–;nsP2pro conf qHTS=0.71µM;HCV NS3 counter=0.26µM
Cc1cnc(CCNS(=O)(=O)c2cccc(F)c2)n1Cc1ccccc1 | –
O=C(c1ccoc1)N1CCC(Nc2cccn3ncnc23)CC1 | –
CCOc1ccc(CCNC(=O)c2ccccn2)cc1OCC | –
O=C1Nc2ccccc2/C1=C/c1cccc(C(=O)O)c1 | –
COc1ccccc1NC(=O)CCCOc1cc(=O)n(C)c2ccccc12 | –
Cc1cc(NC(=O)Nc2cccc(-c3ccncc3)n2)ccc1Br | –
CC1CCCN(c2ncnc3c2CN(c2ccc(Cl)cc2)C(=O)CN3C)C1 (centres undefined) | –
SMILES | nsP2pro primary | others
COc1ncc(Nc2ncc([C@@H](C)N3CCN(S(C)(=O)=O)CC3)cc2-c2nc(C)nc(N)n2)cc1F | ? | nsP2 cell sec=–;NSP2 full ctr=–;Furin counter=–;NS23 peptide cs=–;Papain cs=?;nsP2pro conf qHTS=–;HCV NS3 counter=–
O=C(COc1ccccc1)N1C[C@@H]2C[C@H](C1)c1c(NS(=O)(=O)c3ccccc3)ccc(=O)n1C2 | ? | nsP2 cell sec=–;NSP2 full ctr=16µM;Furin counter=–;NS23 peptide cs=?;Papain cs=–;nsP2pro conf qHTS=?;HCV NS3 counter=?
Cc1cc(NS(=O)(=O)c2ccc(N(C)C(=O)Cc3ccc(Cl)c(Cl)c3)cc2)no1 | –
CC1CCN(C(c2ccc(F)cc2)c2ccc(C(C)C(=O)O)cc2-c2ccc(C(F)(F)F)cc2)CC1 (centres undefined) | –
CC(=O)c1ccc(N2CCN(c3ccc(NC(=O)c4cccs4)cc3C(=O)O)CC2)cc1 | –
CCCCCCCCCCCC(=O)OCN1C(=O)CCc2ccc(OCCCCN3CCN(c4cccc(Cl)c4Cl)CC3)cc21 | –[5.1 µM]
CC1=CC(=O)CC2C1(O)CCC(C)C21CC(c2ccoc2)OC1=O (centres undefined) | –
O=C(Nc1cccs1)NC1CCN(c2ccc(C(F)(F)F)cn2)C1 (centres undefined) | ? | nsP2 cell sec=?;NSP2 full ctr=?;Furin counter=–;NS23 peptide cs=?;Papain cs=–;nsP2pro conf qHTS=?;HCV NS3 counter=–
CN1CCc2cccc3c2[C@H]1Cc1ccc(O)c(O)c1-3 | 3.1µM | nsP2 cell sec=?;NSP2 full ctr=26µM;Furin counter=23µM;NS23 peptide cs=16µM;Papain cs=–;nsP2pro conf qHTS=5µM;HCV NS3 counter=–
Cc1nn(Cc2ccccc2)c(C)c1[C@@H]1C=C[C@@H](NC(=O)c2cccs2)C1 | –
CC(C)CN(Cc1cccnc1)C1CN(C(=O)CCc2nc3ccccc3s2)C1 | –
CC(=O)N1Cc2ccccc2CC2(CCCN2Cc2ccccn2)C1 (centres undefined) | –
Cc1c(Cc2ccc3ccccc3n2)c2cc(F)ccc2n1CC(=O)O | ? | nsP2 cell sec=–;NSP2 full ctr=–;Furin counter=–;NS23 peptide cs=–;Papain cs=–;nsP2pro conf qHTS=?;HCV NS3 counter=–
NC1=N[C@@](c2cccc(-c3cncnc3)c2)(c2ccnc(C(F)F)c2)c2cccc(F)c21 | –
CCCC(C)NC(=O)Cn1nc(-c2ccc(C)cc2)ccc1=O (centres undefined) | –
Cc1noc(-c2ccc(-c3noc(-c4ccc([N+](=O)[O-])c(C)c4)n3)cc2)n1 | –
CCOc1ccc(CNC(=O)COc2cc(=O)n(C)c3ccccc23)cc1 | ? | nsP2 cell sec=–
COCCN1CC2CN(C(=O)CCCc3ccccc3)CC(C1)O2 | –
CC(=O)NCC(=O)N1[C@@H]2CC[C@H]1c1ccc(Nc3ncc(C(F)(F)F)c(NC4CCC4)n3)cc12 | · | nsP2 cell sec=–;NSP2 full ctr=?;Furin counter=–;NS23 peptide cs=–;Papain cs=?;nsP2pro conf qHTS=?;HCV NS3 counter=–
CC1CC2C3CCC4=CC(=O)C=CC4(C)C3(F)C(O)CC2(C)C1(O)C(=O)COC(=O)c1cccc(S(=O)(=O)O)c1 (centres undefined) | –
CCC(=O)N1CCOc2c(cc(-c3ccc(OC)c(OC)c3)cc2OC[C@H]2CCCN(C)C2)C1 | –
CN(C)CCCNc1c2ccccc2nc2c1[nH]c1ccccc12 | –
[O-][n+]1ccccc1SSc1cccc[n+]1[O-] | 2.7µM | nsP2 cell sec=?;NSP2 full ctr=8.2µM;Furin counter=–;NS23 peptide cs=9.2µM;Papain cs=–;nsP2pro conf qHTS=1.6µM;HCV NS3 counter=–
C/C(=C\c1ccsc1)C1Nc2cccc3cccc(c23)N1 | –
N#CC1=C2SCN(C3CCCCC3)CN2C(=O)CC1c1ccc(Br)cc1 (centres undefined) | –
SMILES | nsP2pro primary | others
CCOC(=O)c1ccc(OCCN2C[C@H](O)[C@@H](O)[C@H](O)[C@H]2CO)cc1 | ? | nsP2 cell sec=–;NSP2 full ctr=?;Furin counter=14.2µM;NS23 peptide cs=–;Papain cs=–;nsP2pro conf qHTS=?;HCV NS3 counter=–
O=[N+]([O-])c1ccc(S(=O)(=O)c2ccc(Cl)cc2)nc1 | 0.32µM | nsP2 cell sec=2.1µM;NSP2 full ctr=0.73µM;Furin counter=16µM;NS23 peptide cs=1.8µM;Papain cs=–;nsP2pro conf qHTS=0.45µM;HCV NS3 counter=5.2µM
CCCc1ccc(OCC(=O)Nc2scc(-c3cccs3)c2C(=O)OC)cc1 | –
C=C1CCC2C(C)(CO)C(O)CCC2(C)C1C/C=C1\C=COC1=O (centres undefined) | –
O=C(CCc1cc2n(n1)CCCNC2)N1CCCN(c2ccncc2)CC1 | –
Cc1nccn1CCC(C(N)=O)(c1ccccc1)c1ccccc1 | –
Cc1cccc(-c2nc3c4ccccc4n(CC(=O)Nc4cc(F)ccc4F)c(=O)n3n2)c1 | –
